Screening data as filed in PubChem.
Chronic BCR inh = chronic active BCR signaling inhibition. Potency, µM (series often up to 46.1 µM), hits mostly inhibitors. actives 0.05% (n = 340,000). ABC-DLBCL IkBa-CBG/CBR reporter, luminescence ratio, 4 h; active = well fitted inhibition curve with a large enough effect in the signal ratio, with a control signal flat, not every such curve was filed as active; inconclusive = small, poorly fitted or top-dose-only effect, or effect the other way, or a change in a side signal; the % refers to the signal ratio
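Compounds up to 46 uM were incubated four hours with TMD8 cells whose green CBG68 luciferase is fused to IkappaBalpha; red CBR luminescence normalised the signal, and concentration-effect curves were fitted to fusion, red and ratio data.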
MCF10A rerep = inducers of DNA re-replication in MCF 10A breast cells; MCF 10A DNA re-replication, Hoechst nuclear intensity, 48 h; actives 2.9% (n = 350,000); Potency, µM (titrated, usually from 46.1 µM), actives largely listed as activators; also: nearly all actives have a fitted effect of over 50% in size
IL1B secr inh = inflammasome signaling inhibition, IL-1 beta readout | THP-1 LPS/ATP IL-1B secretion, AlphaLISA, 16 h; hits give low values | activity change, % at 57.5 µM | actives 4.7% (n = 360,000); in the data active = activity change below about -50%; inconclusive = mostly about -30% to -49%
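THP-1 cells pretreated 1 hr with compounds (up to 57.5 uM final), then stimulated with LPS (250 ng/mL final) plus ATP (1.25 mM final); secreted IL-1B measured by AlphaLISA after 16 hr, decreased signal indicating inhibition.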
TDP1 cell CPT = growth inhibition of DT40 Tdp1-/-;hTDP1 cells with camptothecin (screen for TDP1 inhibitors) | AID 686979 | actives 12% (n = 420,000) | chicken DT40 Tdp1-/-;hTDP1 cells + 20 nM CPT, ATP luminescence, 48 h | Potency, µM (top dose mostly 46.2 µM), usual class: inhibitors; also: nearly all actives have a fitted effect of over 55% in size
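Chicken DT40 Tdp1-/- cells complemented with human TDP1, 400 cells/well, exposed to compounds plus 20 nM camptothecin for at least 48 h at 37 C; viability read as ATP content by CellTiter-Glo luminescence.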
SW480 rereplic = DNA re-replication induction in SW480 cells; actives 1.8% (n = 340,000); Potency, µM (top dose mostly 46.1 µM), usual class: activators; SW480 DNA re-replication, Hoechst DNA content imaging, 48 h; also: nearly all actives have a fitted effect of over 55% in size
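DNA re-replication was detected as more nuclei of elevated Hoechst intensity after 48 hr exposure to compound (23 nL pinned per well of 250 cells).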
DT40 TDP1 no CPT = qHTS for Inhibitors of human tyrosyl-DNA phosphodiesterase 1 (TDP1): qHTS in cells in absence of CPT | DT40 Tdp1-/- hTDP1 cells, no CPT, ATP luminescence, 48 h | Potency, µM (titrated, usually from 46.2 µM), hits mostly inhibitors | actives 15% (n = 420,000) | AID 686978, 2013; also: nearly all actives have a fitted effect of over 55% in size
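No-CPT arm: Tdp1-/-;hTDP1 DT40 cells (400/well) plus compounds, incubated ≥48 hr at 37 °C. Readout CellTiter-Glo luminescence.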
Of the large screens only hits and unclear results are named; the others gave an inactive call. Hits are enriched below; roughly 19% of the tested compounds scored in any of these assays. Unless noted, calls follow the shape of the dose curve; as a rule, active = well fitted curve in the direction sought with a large enough effect; inconclusive = small, poorly fitted or top-dose-only effect, or another doubt; inactive = no such curve, though single readings can be large; an effect the other way counts as inactive or inconclusive.

CCc1cccc(N(C(=O)c2csnn2)C(C(=O)NC2CCCCC2)c2ccncc2)c1 (stereo unspecified)	none
CN(C)c1cccc(C(=O)Nc2ccc(-c3nc4ccccc4s3)cc2)c1	TDP1 cell CPT inconclusive, DT40 TDP1 no CPT 13µM (no result: MCF10A rerep, IL1B secr inh, SW480 rereplic)
CCCCn1c(SCc2nnc(-c3ccccc3)o2)nc2c1c(=O)n(C)c(=O)n2C	TDP1 cell CPT 15µM, DT40 TDP1 no CPT 10µM
Cc1occc1C(=O)NCCCCNC(=O)c1ccoc1C	MCF10A rerep inconclusive
COc1cc2c(cc1OC)CN(C(=O)CCC(=O)c1ccc(F)cc1)CC2	MCF10A rerep inconclusive, TDP1 cell CPT 18µM, SW480 rereplic inconclusive, DT40 TDP1 no CPT 12µM
Cc1ccc2c(c1)N(C(=O)N1CCC(C(=O)NCCC3=CCCCC3)CC1)CC(C)O2 (stereo unspecified)	TDP1 cell CPT inconclusive, DT40 TDP1 no CPT 18µM (no result: Chronic BCR inh, MCF10A rerep, IL1B secr inh, SW480 rereplic)
Cc1ccc(CN2C(=O)C(C)Oc3ccc(C)cc32)cc1 (stereo unspecified)	TDP1 cell CPT inconclusive, DT40 TDP1 no CPT inconclusive (no result: Chronic BCR inh, MCF10A rerep, SW480 rereplic)
COc1ccc(-c2csc(NC(=O)c3c(C)noc3C)n2)cc1	IL1B secr inh -52, TDP1 cell CPT 15µM, DT40 TDP1 no CPT 23µM
Cc1cc(OC(C)C(=O)NCC(O)c2ccccc2)c2c(C)cc(=O)oc2c1 (stereo unspecified)	none
CCC(C)(C)n1nnnc1C(c1cc2cccc(C)c2[nH]c1=O)N1CCCC1 (stereo unspecified)	TDP1 cell CPT inconclusive
CS(=O)(=O)c1ccc(N2CCN(c3ccccn3)CC2)c([N+](=O)[O-])c1	DT40 TDP1 no CPT inconclusive
O=C1NC(=S)N/C1=C/c1cccc([N+](=O)[O-])c1O	none
COc1ccc(N(C(=O)c2snc(C(N)=O)c2N)C(C(=O)NC2CCCC2)c2ccco2)cc1 (stereo unspecified)	MCF10A rerep inconclusive, DT40 TDP1 no CPT inconclusive
O=Cc1ccc2c(c1)OCCOCCOCCOCCO2	none (no result: Chronic BCR inh, MCF10A rerep, SW480 rereplic)
CCOC(=O)C1=CCN(S(=O)(=O)c2ccccc2Cl)C1c1cccc(Br)c1 (stereo unspecified)	TDP1 cell CPT inconclusive, DT40 TDP1 no CPT inconclusive (no result: Chronic BCR inh, MCF10A rerep, SW480 rereplic)
COc1ccc(C2CC(c3c(O)cc(C)oc3=O)=NCCS2)c(OC)c1 (stereo unspecified)	Chronic BCR inh inconclusive, MCF10A rerep 1.12µM, TDP1 cell CPT 0.461µM, SW480 rereplic inconclusive, DT40 TDP1 no CPT 0.0206µM
O=C(Nc1ccccc1OC(F)F)c1ccc(S(=O)(=O)N2CCOCC2)cc1	none
CN1CCN(c2nc3ccccc3nc2C(C#N)C(=O)OC2CCCCC2)CC1 (stereo unspecified)	IL1B secr inh inconclusive, TDP1 cell CPT 29µM, DT40 TDP1 no CPT inconclusive
COc1cc(OC)cc(C(=O)N[C@H](C(=O)Nc2nc(-c3ccc(OC)c(OC)c3)cs2)C(C)C)c1	Chronic BCR inh inconclusive, MCF10A rerep inconclusive, TDP1 cell CPT 18µM, DT40 TDP1 no CPT 13µM
Cc1cccc(Cc2ncc(C(F)(F)F)cc2Cl)c1	none
COc1ccccc1-c1cc(C(F)(F)F)nc(S(=O)(=O)CCCC(=O)Nc2cc(Br)ccc2O)n1	none (no result: Chronic BCR inh, MCF10A rerep, IL1B secr inh, SW480 rereplic)
COc1ccc(N=Cc2oc3ccc4ccccc4c3c2O)cc1	Chronic BCR inh inconclusive
Cc1noc(C)c1-c1ccc(C(=O)Nc2cccc(C(F)(F)F)c2)c2occc12	TDP1 cell CPT 16µM, DT40 TDP1 no CPT 21µM (no result: Chronic BCR inh, MCF10A rerep, SW480 rereplic)
CCc1nn(CC(=O)NCCCN(CC)CC)c(=O)c2cc3sc(C)cc3n12	IL1B secr inh inconclusive, DT40 TDP1 no CPT inconclusive
O=C(Nc1cc(-c2nc3ncccc3o2)ccc1Cl)c1cccs1	MCF10A rerep inconclusive, TDP1 cell CPT inconclusive, DT40 TDP1 no CPT 21µM
COc1ccc(-c2cn3c(C)c(C(=O)Nc4ccncc4)sc3n2)cc1	Chronic BCR inh inconclusive, MCF10A rerep inconclusive, TDP1 cell CPT 3.7µM, SW480 rereplic inconclusive, DT40 TDP1 no CPT 5.8µM
c1ccc(CN2CC[C@@H](Nc3nccn4ccnc34)C2)cc1	TDP1 cell CPT inconclusive (no result: Chronic BCR inh, MCF10A rerep, SW480 rereplic)
O=c1oc2ccc(F)cc2cc1-c1nc(-c2cccs2)no1	none (no result: Chronic BCR inh, MCF10A rerep, IL1B secr inh, SW480 rereplic)
Fc1ccc(-c2cc3nc4c(c(N5CCOCC5)n3n2)CCCC4)cc1	IL1B secr inh inconclusive, TDP1 cell CPT 18µM, DT40 TDP1 no CPT 16µM
